Glyco luc inh: increase of ERlucT glycosylation luciferase signal, primary screen, N-linked glycosylation inhibitor project, D54 ERlucT cells, luminescence, set 2; reporter increase, % at 12.5 µM; hit rate 0.23% among 360,000; AID 588692, 2011; D54 ERlucT glycosylation luciferase reporter, 24 h; percent of 100 nM tunicamycin response;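 active means mean luciferase reporter signal, scaled so untreated is 0 and the glycosylation-blocking control 100, at or above a set limit in every replicate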;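 further: luciferase carries N-glycosylation sites so blocking glycosylation raises the light; 0% = median of neutral control wells and 100% = median of 100 nM tunicamycin wells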
NSD2 inh: NSD2 histone methyltransferase inhibitors, primary screen, biochemical, AlphaScreen, single concentration, set 2 | Histone-lysine N-methyltransferase NSD2 (Homo sapiens), O96028 | NSD2 peptide methylation, 120 min | inhibition, % at 12.5 µM | hit rate 0.54% among 310,000 | AID 743445, 2014; in the data active means inhibition above about 50%
Casp6 inh: human caspase-6 inhibitors, primary screen, biochemical, VEID-R110 fluorescence, single point, set 2. inhibition, % at 12.5 µM. P55212. hit rate 0.53% among 350,000. purified caspase-6, Z-VEID-R110 cleavage fluorescence;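 active means mean inhibition across replicates at least about 35%, with every replicate also reaching that limit, limit read from the data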;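 further: 0% = median of neutral control wells and 100% = no fluorescence left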
Target sequence (P55212 24-179 limits assumed): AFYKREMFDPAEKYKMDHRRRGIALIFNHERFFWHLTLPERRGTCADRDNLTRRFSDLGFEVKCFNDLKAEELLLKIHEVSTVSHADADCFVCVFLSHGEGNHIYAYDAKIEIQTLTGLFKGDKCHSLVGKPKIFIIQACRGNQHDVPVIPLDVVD
Target sequence (P55212 194-293 limits assumed): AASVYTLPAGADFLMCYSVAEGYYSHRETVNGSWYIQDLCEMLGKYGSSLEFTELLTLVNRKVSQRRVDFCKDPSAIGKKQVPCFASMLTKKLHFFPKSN
RAD52 inh: RAD52 DNA annealing inhibitors, primary screen, biochemical, FRET, single point, set 2; DNA repair protein RAD52 homolog (Homo sapiens), P43351; recombinant RAD52 DNA annealing, FRET fluorescence; inhibition, % at 18.7 µM; hit rate 0.46% among 360,000; AID 651710, 2012;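 active means every replicate showing at least 50% inhibition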
RAD54 branch: inhibitors of human RAD54 branch migration, primary screen, biochemical, fluorescence, single point; DNA repair and recombination protein RAD54-like (Homo sapiens), Q92698; RAD54 Holliday junction branch migration, FAM/BHQ fluorescence; inhibition, % at 10.4 µM; hit rate 0.14% among 360,000;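 active means mean normalized replicate activity at least 40 and at least half of replicates scoring 40 or more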;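 further: 0% = median of neutral control wells and 100% = median of positive control wells; inhibitors cause a drop in the FAM fluorescence signal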
Starred values were filed as active, the others as inactive. This is a sample that favours compounds with a hit; in the whole collection about 1.2% have one here.

For COC(=O)c1cc(O)cc(OC)c1Oc1cc(C)cc(O)c1C(=O)O the results were Glyco luc inh -9.2, Casp6 inh 42.6*, RAD52 inh 0.6 and RAD54 branch 1.4.
For NC1=NC(=O)/C(=C\c2ccco2)S1 the results were Glyco luc inh 2.6, NSD2 inh 29.6, Casp6 inh 62.9* and RAD52 inh -19.5.
Screening CN1CCN(CCCNC(=O)C2CCN(c3nnc(-n4cccc4)s3)CC2)CC1 returned Glyco luc inh -0.7, NSD2 inh -0.5 and RAD54 branch 2.7.
Screening O=C1NC(=S)NC1=Cc1ccco1 returned Glyco luc inh 1.5, Casp6 inh 43.9*, RAD52 inh -85.1 and RAD54 branch -9.9.
`CN1C(=O)c2cc(NC(=O)Nc3ccccc3)ccc2OC[C@H]2O[C@H](CC(=O)NC3CCC3)CC[C@H]21` gave Casp6 inh -0.1, RAD52 inh -6.6 and RAD54 branch 6.6.
COc1ccc(CCNC(=O)c2cc3cccc(OC)c3oc2=O)cc1OC was read as Glyco luc inh 1.1, NSD2 inh 0.3, Casp6 inh 44.2*, RAD52 inh -2.0 and RAD54 branch 5.8.
Screening CCC(CC)COC(=O)C1=C(C)NC(=O)NC1c1cc(OC)ccc1OC (stereo not given) returned Glyco luc inh -0.1, NSD2 inh -2.3, Casp6 inh 67.8*, RAD52 inh -14.4 and RAD54 branch 0.0.
Cc1ccc(Sc2ccc(/C=C3/C(=O)NN(c4ccccc4)C3=O)o2)cc1 was read as Glyco luc inh 7.8, NSD2 inh 10.6, Casp6 inh 23.6 and RAD52 inh -0.2.
Screening Cc1ccc(C(=O)N/C(=C\c2ccco2)C(=O)NCCc2c[nH]c3ccccc23)cc1 returned Glyco luc inh 30.3*, NSD2 inh 1.2, Casp6 inh -1.6 and RAD52 inh -46.5.
Screening O=C(C[C@H]1CC[C@@H](NC(=O)c2ccccn2)[C@@H](CO)O1)NCc1cc(F)cc(F)c1 returned Casp6 inh -2.5, RAD52 inh -2.3 and RAD54 branch 2.6.
C[C@@H]1CN([C@@H](C)CO)C(=O)c2cccc(NC(=O)CCCCCC(=O)Nc3ccccc3N)c2O[C@@H]1CN(C)C(=O)NC1CCCCC1 was read as Casp6 inh 1.2 and RAD52 inh -13.9.
CCOC(=O)c1cc(-c2ccc(N3CCOCC3)cc2)nn1-c1ccccc1C(=O)O was read as Glyco luc inh 2.7, Casp6 inh 40.3*, RAD52 inh -11.4 and RAD54 branch 3.0.
For Cc1ccc(C(=O)N/C(=C/c2cccs2)C(=O)NCCc2c[nH]c3ccccc23)cc1 the results were Glyco luc inh 55.3*, NSD2 inh -1.2, Casp6 inh 1.6, RAD52 inh -10.6 and RAD54 branch -11.2.
O=C(NC1=C(Nc2ccc(Cl)cc2)C(=O)c2ccccc2C1=O)c1ccccc1 was read as Glyco luc inh -5.6, NSD2 inh 27.1, Casp6 inh 23.0 and RAD52 inh 10.7.
For C[N+]1(C)CC2=Cc3ccccc3CC2C1 (stereo not given) the results were Glyco luc inh -3.2, NSD2 inh 1.2, Casp6 inh -5.8 and RAD52 inh -9.0.
For O=C(N[C@@H]1CC[C@H](CCNC(=O)C2CCCC2)O[C@@H]1CO)c1ccncc1 the results were Casp6 inh -0.7, RAD52 inh -0.5 and RAD54 branch 20.4.
For COc1cc(NCCCC(C)N)c2ncccc2c1 (stereo not given) the results were Glyco luc inh -7.8, NSD2 inh 140.7* and RAD54 branch 69.4*.
Screening COc1cccc(C(=O)Nc2ccc3c(c2)C(=O)N(C)C[C@H](OC)[C@H](C)CN(C(C)=O)[C@H](C)CO3)c1 returned Casp6 inh 3.1, RAD52 inh -2.1 and RAD54 branch -7.3.
For COc1cc(F)ccc1-c1csc(C(NC(C)=O)c2ccc(F)c(F)c2)n1 (stereo not given) the results were Glyco luc inh 42.2*, NSD2 inh -0.7, Casp6 inh -0.7, RAD52 inh -8.9 and RAD54 branch 5.2.

Screening results (PubChem)
